Bioassay records from PubChem BioAssay.
ER stress surv: ER stress cell death inhibition; 0.33% of 48,000 active; CSM14.1 thapsigargin ER stress survival, ATP luminescence; relative survival (cellular ATP), % at 15 µg/mL (by protocol);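 active = survival measured by cellular ATP above 50% at 15 µg/ml in the first screen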;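 also: cell death triggered by about 15 µM thapsigargin; ATP read 24 h after thapsigargin was added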
Large screens that a line does not name were inactive. Only a selection was taken, and hits are over-represented in it overall.

O=C(CC1SC(=Nc2ccccc2)N(c2ccccc2)C1=O)Nc1ccccc1C(F)(F)F (stereo unspecified)	ER stress surv 65
COCCN1C(=O)C(=O)/C(=C(/O)c2ccccc2)C1c1ccc(OC)cc1 (stereo unspecified)	none
COc1ccc(C2CC(=O)C3=C(C2)Nc2ccccc2NC3c2c(F)cccc2F)cc1 (stereo unspecified)	none
COc1cc(NC(=O)c2ccc(F)cc2)cc(OC)c1	none
Cc1ccc(C2(c3ccc(C)cc3)CC2C(=O)Nc2ccccc2)cc1 (stereo unspecified)	none
